Compounds with a hit are over-represented: about 2.8% of the library has one in this group of screens.
IP6K1 inhibitor: IP6K1 kinase inhibition; IP6K1 kinase, ADP-Glo luminescence, 2 h; active compounds read low; Q92551; 140,000 tested, 0.81% active; activity change, % (series mostly up to about 58 µM); AID 1645851; in the data active = activity change below about -25%
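ADP-Glo luminescence measures ADP made by human IP6K1 during a 2 h RT reaction with ATP/IP6 (mix at 1.3 mM/130 uM); top library doses 57.5 and 19.1 uM final.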
SNCA expr inh: reduces expression of the alpha-synuclein gene; HEK-293 SNCA-luciferase knock-in, luminescence, 24 h; Potency, µM (doses to about 57.2 µM), usual class: inhibitors; 140,000 tested, 0.17% active; note: nearly all actives have a fitted effect of over 45% in size
SNCA viab count: cell viability loss counter-screen; HEK-293-SNCA-luc viability, GF-AFC fluorescence, 24 h; Potency, µM (series often up to 57.1 µM), actives largely listed as cytotoxic; 150,000 tested, 0.12% active; note: nearly all actives have a fitted effect of over 30% in size
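Cytotoxicity counterscreen: after 24 h compound treatment of genome-edited SNCA-luciferase HEK-293 cells, live-cell protease substrate GF-AFC read by fluorescence after 30 min; activity scaled between DMSO (0%) and medium-only (-100%), curves Hill-fitted.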
KDM5B inhibitor: blocks human KDM5B histone demethylase activity; Q9UGL1; KDM5B demethylase, FDH-coupled NADH fluorescence (FDH is formaldehyde dehydrogenase); Potency, µM (titrated, usually from 57.7 µM), usual class: inhibitors; 220,000 tested, 2.6% active; AID 1347165; note: nearly all actives have a fitted effect of over 70% in size
Target sequence (Q9UGL1 whole entry, looked up): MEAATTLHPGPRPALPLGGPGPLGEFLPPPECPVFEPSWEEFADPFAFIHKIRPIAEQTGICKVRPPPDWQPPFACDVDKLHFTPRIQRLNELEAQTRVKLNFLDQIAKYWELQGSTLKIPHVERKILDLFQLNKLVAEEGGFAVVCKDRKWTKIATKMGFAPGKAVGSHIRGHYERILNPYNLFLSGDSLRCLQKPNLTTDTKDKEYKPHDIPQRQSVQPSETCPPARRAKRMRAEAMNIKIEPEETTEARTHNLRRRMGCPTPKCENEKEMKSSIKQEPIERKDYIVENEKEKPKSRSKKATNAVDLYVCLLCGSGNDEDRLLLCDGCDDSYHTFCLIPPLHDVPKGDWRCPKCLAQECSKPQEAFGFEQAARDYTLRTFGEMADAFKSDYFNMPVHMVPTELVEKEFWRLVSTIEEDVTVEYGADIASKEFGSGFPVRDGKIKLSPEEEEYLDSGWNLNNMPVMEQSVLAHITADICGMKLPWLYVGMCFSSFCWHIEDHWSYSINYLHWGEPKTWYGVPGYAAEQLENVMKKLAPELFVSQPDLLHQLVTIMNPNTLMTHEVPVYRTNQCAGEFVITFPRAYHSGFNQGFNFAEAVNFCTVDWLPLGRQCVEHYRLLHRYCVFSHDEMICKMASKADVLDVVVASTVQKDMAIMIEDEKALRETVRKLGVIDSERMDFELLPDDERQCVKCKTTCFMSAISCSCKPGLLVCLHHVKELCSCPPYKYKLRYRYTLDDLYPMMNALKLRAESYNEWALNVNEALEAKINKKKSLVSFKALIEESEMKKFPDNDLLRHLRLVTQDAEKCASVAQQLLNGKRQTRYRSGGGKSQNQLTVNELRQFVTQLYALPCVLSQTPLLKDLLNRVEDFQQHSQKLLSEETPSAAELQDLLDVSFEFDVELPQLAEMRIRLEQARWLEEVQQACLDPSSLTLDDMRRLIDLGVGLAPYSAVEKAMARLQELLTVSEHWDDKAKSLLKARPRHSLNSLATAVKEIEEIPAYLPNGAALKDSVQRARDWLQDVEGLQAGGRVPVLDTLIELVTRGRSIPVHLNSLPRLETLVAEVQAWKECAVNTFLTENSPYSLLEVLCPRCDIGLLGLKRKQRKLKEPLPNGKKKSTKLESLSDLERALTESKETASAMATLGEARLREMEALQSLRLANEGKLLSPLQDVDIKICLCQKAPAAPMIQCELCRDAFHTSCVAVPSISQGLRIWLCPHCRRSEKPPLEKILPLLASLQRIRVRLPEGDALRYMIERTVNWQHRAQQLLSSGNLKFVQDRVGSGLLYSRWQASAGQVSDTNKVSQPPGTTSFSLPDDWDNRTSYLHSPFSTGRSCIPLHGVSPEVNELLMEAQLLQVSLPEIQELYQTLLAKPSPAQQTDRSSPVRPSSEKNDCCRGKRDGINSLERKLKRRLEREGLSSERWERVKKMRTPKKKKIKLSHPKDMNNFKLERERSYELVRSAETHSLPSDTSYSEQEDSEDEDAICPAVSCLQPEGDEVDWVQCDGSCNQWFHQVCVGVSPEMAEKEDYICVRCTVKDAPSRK
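Here, H3K4me3 peptide (12.5 µM in substrate mix) is demethylated by KDM5BΔAP, 200 nM final, after 10 min compound exposure. Formaldehyde product is coupled through FDH (0.25 U/mL in mix) to NADH fluorescence; 30-min ΔRFU feeds dose-response curves.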
Each line names hits and unclear results; the compound was inactive in the other large screens. Unless noted, calls come from the whole dose curve; as a rule, active = well fitted curve in the direction sought with a large enough effect; inconclusive = small, poorly fitted or top-dose-only effect, or another doubt; inactive = no such curve, though single readings can be large; an effect the other way counts as inactive or inconclusive.

O=C(N[C@H]1CCN2C(=O)c3cc(-c4ccc(Cl)cc4)ccc3NC(=O)[C@H]12)C1CCCC1	KDM5B inhibitor 25µM
Cc1nc2n(c1C(=O)N1CCC[C@@H]1c1ccc(F)cc1)CCC(Nc1ccccc1)C2 (some centres not stated)	none
COc1ccc(-c2nc(C)nc3c2CCN(Cc2ccnn2C)CC3)cc1	KDM5B inhibitor 20µM
O=C(NCc1ccc(-c2ccc(F)cc2)o1)C1CC(=O)N(Cc2cccnc2)C1 (configuration not stated)	KDM5B inhibitor 25µM
CCSc1oc(-c2ccccc2)nc1S(=O)(=O)c1ccc(F)cc1	none (no result: IP6K1 inhibitor, SNCA expr inh, SNCA viab count)
O=c1cc(-c2cnccn2)oc2c(Nc3ccccn3)nccc12	KDM5B inhibitor 39.8µM
N#Cc1cccnc1N1CCN(Cc2cn(-c3ccccc3)nn2)CC1	KDM5B inhibitor 22µM
COc1ccc(OCC2(C)COc3ccc(C(=O)NCC(C)C)cc3N2)cc1 (configuration not stated)	SNCA expr inh inconclusive, KDM5B inhibitor 25.1µM
CC(C)CS(=O)(=O)c1oc(-c2ccc(F)cc2)nc1S(=O)(=O)c1ccccc1	SNCA expr inh inconclusive, SNCA viab count 4.5µM, KDM5B inhibitor inconclusive
COc1cc([C@H]2Oc3cc([C@H]4Oc5cc(O)cc(O)c5C(=O)[C@H]4O)ccc3O[C@H]2CO)ccc1O	SNCA expr inh inconclusive (no result: IP6K1 inhibitor, KDM5B inhibitor)
CCCCCC(=O)Nc1nc2c(s1)C[C@@H]1[C@](C)(CO)[C@H](O)CC[C@@]1(C)[C@@H]2CC(=O)N[C@H](C)c1ccccc1	none
Cc1noc2c(-c3cccnc3N3CCOCC3)cc(-c3ccccc3)nc12	KDM5B inhibitor 35µM
O=C(Nc1ccc(=O)n2c1[C@@H]1C[C@@H](CN(C(=O)Nc3ccc(F)cc3)C1)C2)NC1CCCCC1	KDM5B inhibitor 20µM
Cc1cccc(CC(=O)N2CCCn3cc(-c4cccc(C#N)c4)nc32)c1	KDM5B inhibitor inconclusive
COCc1cccc(-c2ccc3ncn(-c4ccc(F)cc4F)c(=O)c3n2)c1	KDM5B inhibitor 32µM
CCN(CC)C(=O)C(NC(=O)c1cccc(C)c1)C1CCN(C(=O)c2ccccc2C)CC1 (configuration not stated)	none
CN(C)c1ccc(CN2CCC3(CC2)CC(=O)c2ccccc2O3)cc1	none
O=c1c2nc(-c3cccnc3)ccc2ncn1-c1ccc(F)cc1F	none
COc1ncc(-c2ccc3ncn(-c4ccc(F)cc4F)c(=O)c3n2)cn1	KDM5B inhibitor 40µM
COC(=O)c1c(NC(C)=O)c2cc(NC3CCN(C(C)=O)CC3)cnc2n1CC1CCCO1 (configuration not stated)	SNCA viab count inconclusive, KDM5B inhibitor 20µM
O=C(NCc1ccnc2[nH]ccc12)c1cccc2[nH]ccc12	KDM5B inhibitor inconclusive
Cc1ccc(N/N=C/c2cccc(C(F)(F)F)c2)cc1Cl	none (no result: IP6K1 inhibitor, SNCA expr inh, SNCA viab count)
COc1ccc(CC(=O)N2CCN(c3cc(-c4ccc(OC)cc4)[nH]n3)CC2)cc1	SNCA viab count inconclusive
CCO[C@H]1CN(C(=O)C2(c3ccc(OC)c(OC)c3)CCCC2)C[C@@H]1O	none
Cc1ccc(N2CC(c3noc(-c4ccccc4Cl)n3)CC2=O)cc1 (configuration not stated)	none
COCC(=O)N1CCCn2cc(-c3cccc(C#N)c3)nc21	KDM5B inhibitor 25µM
O=C(NCc1ccccc1)c1ccc2nnc(Cc3ccco3)n2c1	none (no result: KDM5B inhibitor)
COc1ccc(-c2cc(C[C@@H]3CC[C@H](O)[C@@H](CNC4CCN(C)CC4)O3)no2)cc1	none
Cc1cc(C)c(CNC(=O)c2nc(-c3cncnc3)cc3c2ccn3C(C)C)c(=O)[nH]1	KDM5B inhibitor 32µM
Cc1noc(C)c1-c1cnc(Nc2ccc(CN3CCN(C)CC3)cc2)c2c1CCO2	KDM5B inhibitor 25µM
COc1ccc(CN[C@H]2C[C@H]3C(=O)NC[C@@H](CCC(=O)NCc4ccccc4)N3C2)cc1	KDM5B inhibitor 35.5µM
O=C(NCc1ccccc1)c1nc2c(o1)CCN(Cc1ccc(F)c(Cl)c1)CC2	KDM5B inhibitor 28µM
CC1(C(=O)NCc2cnccn2)CCCc2cnc(NCc3ccccc3)nc21 (configuration not stated)	none
COc1ccc(NC(=O)c2ccc3c(c2)C2(CCCN(C)C2)CN3C)cc1 (configuration not stated)	none
CC1(CNc2ccccc2)COc2ccc(C(=O)NCCc3ccccn3)cc2N1 (configuration not stated)	KDM5B inhibitor 22.4µM
COc1cccc([S+](=O)([O-])N2CCC(c3nnc4n3C(C(=O)O)CC4)CC2)c1 (configuration not stated)	KDM5B inhibitor 79µM
COc1ccc(-c2ccnc3nc(Cc4ccc(F)cc4)nn23)cc1OC	KDM5B inhibitor 28µM

Source: PubChem
